High-throughput results deposited in PubChem BioAssay by Broad Institute.
This is a sample that favours compounds with a hit; in the whole collection about 2.2% have one here.
TRPM1 prom inh = MITF TRPM1 promoter inhibition in SK-MEL-5 cells. SK-MEL-5 TRPM1 promoter luciferase, 24 h. inhibition, % at 12.5 µM. 0.83% of 330,000 active. AID 488899;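 active = mean inhibition across replicates of 60% or more, whatever share of single replicates reaches that level; inconclusive = some that reach 60%, reason not given; inactive = mean inhibition across replicates below 60%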
EBV LMP1 NFkB = inhibitors of Epstein-Barr LMP1-induced NF-kappaB reporter | 0.69% of 350,000 active | LMP1-induced NF-kappaB luciferase reporter cells, luminescence | inhibition, % at 12.5 µM; in the data active = inhibition above about 41%; inconclusive = no clear call, values can overlap the other calls
LGR2 antag = inhibitors of bursicon-induced Drosophila LGR2 receptor cAMP signaling. AID 720647. HEK293 LGR2, CRE-luciferase, bursicon-stimulated, 4 h. 0.35% of 380,000 active. inhibition, % at 9.99 µM;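 active = drop in luminescence signal, shown as inhibition above about 50% in the replicate tests, limit read from the data, passing the limit was not always enough; inconclusive = probably only some replicates passing the limit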;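 note: agonist challenge used bursicon conditioned medium at about half maximal strength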
PAX8 reporter = inhibitors of PAX8 transcriptional activity in RMG-I cells; inhibition, % at 12.6 µM; 1.2% of 360,000 active; RMG-I TPO-luciferase reporter, SteadyGlo, 24 h;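 active = mean replicate inhibition at least 60% with every replicate also reaching 60%; inconclusive = only one of the two criteria is met; inactive = mean below 60% and not all replicates reaching 60%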;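 note: luciferase light reporting Pax8 driven TPO promoter activity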
Shn3 inh set2 = reduces Shn3 3'UTR luciferase signal in osteoblasts | inhibition, % at 12.5 µM | Clone20 osteoblast Shn3 3'UTR firefly luciferase, 24 h | 0.52% of 360,000 active | AID 588674;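 active = mean inhibition of at least 75% with every replicate also reaching 75%; inconclusive = mean inhibition at least 75% but some replicate below; inactive = mean inhibition below 75%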
EWS-Fli inh = inhibitors of EWS/Fli oncoprotein transcriptional activity. A673 NR0B1-luciferase reporter, viability-normalised. inhibition, % at 12.6 µM. 0.67% of 350,000 active;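 active = mean inhibition of at least 50% after viability correction, with every replicate also passing that limit; inconclusive = mean reaches 50% but only one of two replicates passes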;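 note: firefly luciferase signal divided by Alamar Blue viability fluorescence both relative to DMSO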
A number is an active result; i = inactive; ? = inconclusive; nt = no result given; ! = not confirmed by another sample.

SMILES | TRPM1 prom inh | EBV LMP1 NFkB | LGR2 antag | PAX8 reporter | Shn3 inh set2 | EWS-Fli inh
COCC#Cc1ccc2c(c1)O[C@H](CN(C)C(=O)C1CCC1)[C@@H](C)CN([C@H](C)CO)S2(=O)=O | nt | nt | i | nt | nt | i
O=C1c2cccc3c([N+](=O)[O-])ccc(c23)C(=O)N1c1ccccn1 | i | 55.1 | nt | i | i | nt
CCN1CC(=O)N2[C@H](CO)[C@@H](c3ccc(-c4cccnc4)cc3)[C@H]2C1 | nt | nt | i | i | nt | i
O=C1C(=O)c2c(ccc3ccccc23)-c2ccccc21 | 98.0 | 59.5 | i | i | 96.5 | i
COc1ccc(C(=O)Nn2c(SCC(=O)NCc3ccco3)nc3ccccc3c2=O)cc1 | i | 50 | nt | nt | i | nt
Cc1ccc(-c2ccc(C3[C@H]4CNC[C@@H]3N4C(=O)Nc3ccc(F)cc3)cc2)cc1 (stereo partly specified) | nt | nt | i | i | nt | 62!
COc1ccc(CNC(=O)C2Cc3c(-c4cccc(C(C)=O)c4)ccnc3O2)cc1OC (stereo unspecified) | nt | nt | i | i | i | i
CO[C@@H]1CN(C)C(=O)c2cc(NC(=O)C3CCC3)ccc2OC[C@H](C)N(Cc2nccs2)C[C@@H]1C | nt | nt | i | i | nt | i
O=C(C1CCCCC1)N1CC(=O)N2[C@H](CO)[C@H](c3ccc(C#CCc4ccccc4)cc3)[C@H]2C1 | nt | nt | i | nt | nt | nt
COc1ccc(-c2ccc3c(c2)S(=O)(=O)c2cccc(C(=O)NCCOc4ccccc4Cl)c2C3=O)cc1OC | 69 | i | i | i | i | 58
COc1ccc(S(=O)(=O)Nc2ccc3c(c2)C(=O)N([C@@H](C)CO)C[C@@H](C)[C@H](CN(C)Cc2ccc(Oc4ccccc4)cc2)O3)cc1 | nt | nt | i | i | nt | i
CCOC(=O)c1ccc(N=c2sc(C(=O)OC)cc(=O)n2-c2ccc(C(=O)OCC)cc2)cc1 | i | i | 58 | nt | i | i
O=c1oc2ccccc2cc1-c1nc2ccccc2o1 | i | i | i | nt | i | i
Cc1ccc(NN2C(=O)C=C(c3ccccc3)C2=O)cc1 | nt | nt | i | i | i | 63
COc1cc(CNCCCN2CCOCC2)cc(Br)c1OCc1ccc(Cl)cc1 | i | i | 98.8 | i | i | i
COc1ccc(S(=O)(=O)N(C)C[C@@H]2OCCCC[C@H](C)Oc3ccc(NC(=O)C4CCCCC4)cc3C(=O)N([C@@H](C)CO)C[C@@H]2C)cc1 | nt | nt | i | 65 | nt | i
C[C@H](CO)N1C[C@H](C)[C@@H](CN(C)Cc2ccc(C(F)(F)F)cc2)Oc2c(NC(=O)CCCCCC(=O)Nc3ccccc3N)cccc2C1=O | nt | nt | i | 69 | nt | nt
Cc1ccc(S(=O)(=O)Nc2ccc3c(c2)C(=O)N([C@@H](C)CO)C[C@H](C)[C@@H](CN(C)C(=O)Nc2ccc(F)cc2)O3)cc1 | nt | nt | i | i | nt | i
CCn1cc([N+](=O)[O-])c(C(=O)Nc2ccn(Cc3ccccc3F)n2)n1 | i | i | i | nt | i | nt
COc1cccc(-c2ccc3n(c2=O)C[C@@H]2[C@@H](CO)[C@H](C(=O)N(C)C)N(C(=O)C4CCCC4)[C@H]32)c1 | nt | nt | i | nt | nt | i
Cc1noc(C)c1S(=O)(=O)Nc1ccc2c(c1)C(=O)N([C@@H](C)CO)C[C@@H](C)[C@H](CN(C)C(=O)Nc1ccc(C(F)(F)F)cc1)OCCCC[C@@H](C)O2 | nt | nt | i | 66 | nt | i
Cc1nnc(SCC(=O)Nc2cc(C(N)=O)cc(C(N)=O)c2)n1-c1ccccc1 | i | i | i | i | i | i
CCOC(=O)N1CCN(c2c(NCc3ccc(F)cc3)c(=O)c2=O)CC1 | i | i | i | i | i | 57
CC(C)C(=O)N[C@H]1CCC2C3CC=C4C[C@@H](O)CC[C@]4(C)C3CC[C@@]21C (stereo partly specified) | i | i | i | i | i | i
Cn1c(=S)oc2ccccc21 | i | i | i | i | i | i
SMILES | TRPM1 prom inh | EBV LMP1 NFkB | LGR2 antag | PAX8 reporter | Shn3 inh set2 | EWS-Fli inh
CCCn1c(C)cc(C(=O)CN2C(=O)c3ccccc3C2=O)c1C | i | i | i | i | i | i
O=C(Nc1cccc(S(=O)(=O)Nc2ccc(Cl)cc2)c1)c1ccc(Cl)nc1 | i | i | i | i | 91 | i
CCCC(=O)N(C1CC(C)C(C#N)(C#N)C1(C#N)C#N)N(C)C (stereo unspecified) | 83 | i | i | 68 | 97 | i
Cc1ccc(-n2cc(CNCCCn3ccnc3C)c(-c3ccc(F)cc3)n2)cc1 | 71.8 | i | i | i | i | i
CO[C@@H]1CN(C)C(=O)c2ccc(NC(=O)c3ccno3)cc2OC[C@@H](C)NC[C@@H]1C | nt | nt | i | nt | nt | i
O=C(c1cc2nc(-c3ccc(F)cc3)cc(C(F)(F)F)n2n1)N1CCCCC1c1cccnc1 (stereo unspecified) | i | i | i | i | 90 | i
Cc1cccc(S(=O)(=O)N2C[C@H](O)COC[C@H]3O[C@H](CC(=O)NCc4ccc5c(c4)OCO5)CC[C@@H]32)c1 | nt | nt | i | i | nt | i
Cc1noc(C)c1S(=O)(=O)Nc1ccc2c(c1)C(=O)N([C@@H](C)CO)C[C@H](C)[C@@H](CN(C)Cc1ccc(C(F)(F)F)cc1)OCCCC[C@H](C)O2 | nt | i | i | 71! | i | i
O=C1CN(S(=O)(=O)Cc2ccccc2)C[C@@H]2[C@@H](c3ccc(C#CCC4CCCC4)cc3)[C@@H](CO)N12 | nt | nt | nt | 99 | nt | i
CN1C(=O)c2cc(NS(=O)(=O)c3ccc(Cl)cc3)ccc2OC[C@@H]2O[C@H](CC(=O)N3CCc4ccccc4C3)CC[C@@H]21 | nt | nt | i | 61 | nt | i
Cc1cc(=O)[nH]c(SCC(=O)c2ccc3c(c2)NC(=O)CO3)n1 | i | i | i | i | i | i
COC(=O)c1nn(-c2ccc(-c3ccccc3)cc2)cc1O | 73.1 | i | nt | nt | i | nt
CCN(CC)C1Oc2cc3c(cc2C(c2cc(OC)c(OC)c(OC)c2)C1C)OCO3 (stereo unspecified) | i | i | i | ? | i | 63.9
COc1ccc2oc(C)c(C(=O)c3ccc([N+](=O)[O-])cc3)c2c1 | i | i | i | 93 | i | i
O=C(C[C@@H]1C[C@@H]2c3cc(NC(=O)Nc4ccccc4)ccc3O[C@@H]2[C@@H](CO)O1)NCCN1CCCCC1 | nt | nt | i | i | nt | i
COc1ccccc1S(=O)(=O)N[C@H]1CC[C@@H](CCNC(=O)C2CCC2)O[C@H]1CO | nt | nt | i | i | nt | i
COc1ccc(S(=O)(=O)Nc2ccc3c(c2)C(=O)N([C@@H](C)CO)C[C@@H](C)[C@@H](CN(C)C(=O)NC(C)C)O3)cc1 | nt | nt | i | nt | nt | i
C[C@@H]1CN([C@@H](C)CO)S(=O)(=O)c2ccc(C#CC3CCCC3)cc2O[C@H]1CN(C)C(=O)Cc1ccccc1 | nt | nt | i | i | nt | i
O=C(Nc1ccc(F)cc1)N1CC(=O)N2[C@H](CO)[C@@H](c3ccc(-c4ccccc4)cc3)[C@@H]2C1 | nt | nt | i | i | nt | 60
COc1ccc2oc(C)c(C(N)=O)c2c1 | i | i | nt | nt | i | nt
C[C@@H]1CN([C@@H](C)CO)S(=O)(=O)c2ccc(C#Cc3ccccc3F)cc2O[C@H]1CN(C)C(=O)Cc1ccccc1 | nt | nt | i | 91.5 | nt | i
O=C(c1cc(-c2ccncc2)nc2ccc(Br)cc12)N1CCN(c2ccccn2)CC1 | i | i | nt | nt | i | nt
COC(=O)c1sc2nc(C)cc(C)c2c1N | i | i | i | i | i | i
NS(=O)(=O)c1ccc(NC(=O)c2cc(Cl)ccc2Cl)cc1 | i | i | i | i | i | i
Cc1sc2ncnc(N3CCC(C(=O)N(C)CC(=O)Nc4ccc(Cl)c(C(F)(F)F)c4)CC3)c2c1C | i | i | i | 77.7 | i | i
COc1ccc(/C=N/NC(=O)CCn2cnc(-c3ccccc3)c2-c2ccccc2)cc1OC | i | i | i | i | i | 54
